# Source: PubChem BioAssay (several laboratories)
# Compounds with a hit are over-represented: about 3% of the library has one in this group of screens.
# ATG4B inhibitor: blocks human ATG4B protease cleavage of LC3 substrate; inhibition, % at 8.33 µM; Q9Y4P1; ATG4B cleavage of LC3-PLA2, NBD-HPC fluorescence, 1 h; 340,000 tested, 0.51% active; in the data active = inhibition above about 40%
# PAFAH1B3 FP inh: blocks human PAF acetylhydrolase 1B catalytic subunit 3; recombinant PAFAH1B3, FP-rhodamine probe, fluorescence polarization; 340,000 tested, 0.28% active; inhibition, % at 3.39 µM; Q15102;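 active = inhibition above the screen-wide average of all tested compounds plus 3 SD, cut at about 25% in these data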;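 note: 0% = enzyme with DMSO only and 100% = wells lacking PAFAH1B3 protein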
# PAFAH2 inh: inhibitors of human PAFAH2 | Q99487 | recombinant PAFAH2, FP-rhodamine activity probe, fluorescence polarization | inhibition, % at 3.39 µM | 340,000 tested, 0.99% active | AID 492956;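 active = inhibition above the mean over all tested compounds plus 3 SD, cut at about 30% in these data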;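 note: inhibitors block probe labeling of enzyme so polarization drops; 0% = enzyme with DMSO and 100% = wells lacking PAFAH2 protein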
# pPAFAH FP inh: pPAFAH (human) enzyme inhibition | recombinant pPAFAH, FP-rhodamine probe fluorescence polarization | 330,000 tested, 1.5% active | inhibition, % at 3.39 µM | AID 463082 | Q13093;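 active = inhibition above the mean inhibition across the screen plus 3 SD, cut at about 25% in these data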;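 note: inhibitors block binding of the rhodamine activity-based probe so polarization drops; 0% = enzyme with DMSO and 100% = wells lacking pPAFAH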
# Target sequence (Q13093 whole entry, looked up): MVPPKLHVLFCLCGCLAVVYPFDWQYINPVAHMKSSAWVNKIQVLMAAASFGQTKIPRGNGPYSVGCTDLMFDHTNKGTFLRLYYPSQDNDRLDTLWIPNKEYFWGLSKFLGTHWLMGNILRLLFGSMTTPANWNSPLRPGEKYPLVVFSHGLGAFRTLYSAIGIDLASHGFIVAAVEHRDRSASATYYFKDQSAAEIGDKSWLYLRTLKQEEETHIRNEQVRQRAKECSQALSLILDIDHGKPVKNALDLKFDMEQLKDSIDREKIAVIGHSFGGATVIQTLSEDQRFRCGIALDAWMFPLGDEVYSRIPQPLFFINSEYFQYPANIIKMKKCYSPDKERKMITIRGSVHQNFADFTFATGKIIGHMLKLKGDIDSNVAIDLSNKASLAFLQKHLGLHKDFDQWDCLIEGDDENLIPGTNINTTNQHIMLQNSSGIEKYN
# DAGLB inh: blocks human DAGLB lipase activity | HEK293T DAGLB membrane lysate, EnzChek fluorogenic substrate | inhibition, % at 5.17 µM | 340,000 tested, 0.059% active | Q8NCG7; in the data active = inhibition above about 34%;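 note: 0% = enzyme with vehicle and 100% = wells lacking enzyme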
# PAFAH1B2 FP inh: inhibitors of human PAFAH1B2 | P68402 | AID 492953 | inhibition, % at 3.39 µM | recombinant PAFAH1B2, FP-rhodamine activity probe, fluorescence polarization | 340,000 tested, 1.2% active;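 active = inhibition above the mean of all tested compounds plus 3 SD, cut at about 24% in these data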;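 note: 0% = enzyme with DMSO and 100% = wells lacking PAFAH1B2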
# Numbers without * were called inactive; . = no result given.
SMILES,ATG4B inhibitor,PAFAH1B3 FP inh,PAFAH2 inh,pPAFAH FP inh,DAGLB inh,PAFAH1B2 FP inh
Cc1ccccc1-n1c(C)cc(/C=C(\C#N)C(=O)NCC2CCCO2)c1C (stereo not drawn),15,-1,0,26*,1,1
O=c1cc(-c2cccc(Br)c2)nc(-c2ccccc2F)o1,46*,-7,7,1,2,1
Cc1ccc(SCC(=O)Nc2ccc(N3CCOCC3)cc2)cc1C,5,-4,2,8,-5,-1
CCN(CC)CCNC(=O)c1cc2c(=O)n(C)c3ccccc3c2n1C,3,2,-1,-5,-1,-1
Cc1ccc(S(=O)(=O)Nc2nnc(CC(C)(C)C)s2)cc1,-3,3,1,0,2,5
C=CCNc1nc(C(=O)OCC(=O)NCc2cccc(Cl)c2)cs1,0,4,29,25*,-1,2
S=c1[nH]nc(-c2ccco2)n1C1CCCCC1,-6,10,4,4,3,26*
O=C1C(Cl)=C(NCCN2CCCCC2)C(=O)c2ccccc21,6,29*,-1,7,2,3
O=[N+]([O-])c1cc(C=Nc2cccc3c(O)cccc23)ccc1Cl,.,.,.,25*,.,.
COc1ccc(OC)c(/C=N/NC(=O)C(=O)N2CCCCCC2)c1,9,8,-1,5,0,0
CCCCn1c(N)c(N(CC(C)C)C(=O)CSc2nn(-c3ccc(F)cc3)c(=S)s2)c(=O)[nH]c1=O,-34,6,2,.,6,8
Cc1cccc(C(=O)OCC(=O)N2CCCCCC2)c1,-3,9,12,0,2,2
CCOc1cccc(=O)c2c(C)n(Cc3ccco3)c(C)c12,-3,1,15,33*,6,5
CC(C)=CCc1c(O)cc2c(c1O)C(=O)CC(c1ccccc1)O2 (stereo not drawn),8,0,-8,3,-8,4
Cc1cc(C)c(S(=O)(=O)/N=C2/C=C(SCC(=O)O)C(=O)c3ccccc32)cc1C,3,37*,30*,.,6,22
CCC(C)NC(=O)C1c2ccccc2C(=O)N1Cc1ccc(F)cc1 (stereo not drawn),-4,6,1,1,-4,1
O=C(CNC(=O)c1ccc(-c2ccccc2)cc1)OCc1c(F)cccc1Cl,7,8,5,7,-5,12
Cc1c(C)c(C)c(S(=O)(=O)Nc2ccc3[nH]c(=O)[nH]c3c2)c(C)c1C,-4,-4,-1,2,1,5
CC1CCCN(CC(=O)Nc2ccc(S(=O)(=O)NC3CCCCC3)cc2)C1 (stereo not drawn),10,0,-3,28*,-5,6
CCOc1ccc(NS(=O)(=O)c2ccc3c(c2)oc(=O)n3C)cc1,-15,3,-1,28*,-1,4
COc1cc(NC(=O)COC(=O)/C=C/c2c(C)nn(C3CCS(=O)(=O)C3)c2Cl)cc(OC)c1OC (stereo not drawn),-3,2,0,1,-2,2
COc1ccccc1C(=O)NCC(=O)OCc1csc(-c2ccccc2)n1,-2,0,-9,-3,-1,6
C=CCN1C=CC(=O)[C@@H](OC(=O)Nc2ccc(Br)cc2)[C@H]1c1ccccc1Br,.,6,-4,.,2,1
CC(Oc1ccccc1Cl)C(=O)Nc1ccc(S(=O)(=O)Nc2nccs2)cc1 (stereo not drawn),0,1,6,4,2,-4
O=c1cc(-c2ccc(O)c(O)c2)oc2cc(O[C@@H]3O[C@H](CO)[C@@H](O)[C@H](O)[C@H]3O)cc(O)c12,-8,67*,52*,15,-1,67*
SMILES,ATG4B inhibitor,PAFAH1B3 FP inh,PAFAH2 inh,pPAFAH FP inh,DAGLB inh,PAFAH1B2 FP inh
O=S(=O)(Nc1cccc(-c2ccc(N3CCCCCC3)nn2)c1)c1ccccc1Cl,-6,-1,-14,29*,0,21
O=C1CC(Nc2ccc(N3CCOCC3)cc2)C(=O)N1c1ccccc1 (stereo not drawn),-2,-6,-1,17,3,5
COc1ccc2c(CC(=O)OCC(=O)Nc3cccc(C)c3)coc2c1,-14,10,-3,33*,0,-4
Cc1cccc(NC(=O)NNC(=O)c2cc3ccccc3cc2O)c1C,20,11,5,34*,4,0
O=C(OCC(O)COc1ccccc1)c1ccc([N+](=O)[O-])cc1 (stereo not drawn),-3,7,-3,10,-10,12
CC(C)c1cc(Nc2cccc(O)c2)cc(C(C)C)c1O,.,.,.,26*,.,.
O=C(O)c1ccc(NC(=O)c2cccc(C(=O)Nc3ccc(C(=O)O)cc3)n2)cc1,-15,40*,20,8,1,31*
Cc1ccc(NC(=S)NCCSc2ccc(Cl)cc2)cc1,8,13,0,1,-9,13
Cc1ccc(C)c(NC(=O)COC(=O)c2cccc(S(=O)(=O)N3CCCC3)c2)c1,.,.,.,.,-2,.
Cc1ccc2c(c1C)-c1c(ccc(C)c1C)C(=O)C2=O,32,70*,31*,.,10,15
CN(C)c1ccc(NC(=O)c2cccc(C(=O)Nc3ccc(N(C)C)cc3)n2)cc1,-26,8,-5,26*,6,-1
CCOc1ccc(/C=C2\SC(=S)N(C(C(=O)O)c3ccccc3)C2=O)cc1OC (stereo not drawn),11,5,2,1,7,3
COC(=O)C1CCN(S(=O)(=O)CCNC(=O)c2ccc(F)cc2)CC1,-9,0,1,1,-1,2
